Mito fusion act: qHTS Assay for Small Molecule Inhibitors of Mitochondrial Division or Activators of Mitochondrial Fusion. 0.23% of 320,000 active. Potency, µM (titrated, usually from 46.1 µM), most hits filed as activators. S. cerevisiae fusion-defective mutant growth rescue, CellTiterGlo 48 h; further: nearly all actives have a fitted effect of over 45% in size
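Luminescent cell viability in 1536-well qHTS format served as the measure of rescued growth in ts fusion-mutant S. cerevisiae cultured on non-fermentable YPEG for 48 hours at 37C.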
GLP1R cytotox: qHTS of GLP-1 Receptor Inverse Agonists: Cytotox Screen; Potency, µM (titrated, usually from 38.3 µM), usual class: inhibitors; 0.13% of 410,000 active; HEK293 cAMP-luciferase reporter cells, luminescence, 24 h;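 further: loss of luciferase light is scored as toxicity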
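Quantitative HTS format, 1536 wells, 200 cells/uL seeded. Compounds: 23 nL, 24 h, 37 °C. Detection: luciferase reagent, luminescence at 12 min RT; decreased signal taken as cytotoxic.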
BRCA1 expr up: qHTS Assay to Identify Small Molecule Activators of BRCA1 Expression; MCF7-BRCA1-FFLuc reporter, luminescence, 48 h; response scale: scaled: vehicle 0%, 10 µM genistein 100%; Potency, µM (series often up to 46.1 µM), most hits filed as activators; 1.1% of 380,000 active; AID 624202, 2012; further: nearly all actives have a fitted effect of over 80% in size
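Activators of BRCA1 expression were detected as increased firefly luciferase luminescence in engineered MCF7 cells after 48 h compound incubation. Signals were scaled to genistein 10 microM as full activation.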
GLP-1R inv ag: qHTS of GLP-1 Receptor Inverse Agonists (Inhibition Mode). Glucagon-like peptide 1 receptor (Homo sapiens), P43220. HEK293 GLP-1R CRE-luciferase, luminescence, 24 h; GLP-1R form is constitutively active. Potency, µM (titrated, usually from 38.3 µM), hits mostly inhibitors. 1.6% of 410,000 active. AID 624417, 2012; further: nearly all actives have a fitted effect of over 55% in size
Target sequence (P43220 whole entry, looked up): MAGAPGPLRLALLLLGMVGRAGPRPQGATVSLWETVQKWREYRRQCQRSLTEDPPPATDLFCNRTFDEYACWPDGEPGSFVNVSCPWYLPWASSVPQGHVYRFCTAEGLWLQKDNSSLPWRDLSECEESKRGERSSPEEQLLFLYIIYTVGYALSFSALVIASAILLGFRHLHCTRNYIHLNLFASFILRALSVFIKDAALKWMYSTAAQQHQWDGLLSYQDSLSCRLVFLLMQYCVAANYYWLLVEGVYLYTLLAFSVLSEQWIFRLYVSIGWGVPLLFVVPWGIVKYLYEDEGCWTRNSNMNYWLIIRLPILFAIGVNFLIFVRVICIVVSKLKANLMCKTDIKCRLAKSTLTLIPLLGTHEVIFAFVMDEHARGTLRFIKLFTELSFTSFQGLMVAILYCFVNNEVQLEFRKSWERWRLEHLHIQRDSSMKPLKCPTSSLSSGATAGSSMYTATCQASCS
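HEK293 cells stably co-expressing constitutively active GLP-1R and a cAMP-responsive luciferase reporter were seeded in DMEM with 10% Nu serum, given compounds after 12 h, and incubated 24 h at 37 deg C. Luminescence was then read.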
GLP1R ag: qHTS of GLP-1 Receptor Agonists | Glucagon-like peptide 1 receptor (Homo sapiens), P43220 | HEK293 GLP-1R CRE-luciferase, luminescence, 4-6 h; cells express a hypersensitive GLP-1R form | Potency, µM (series often up to 45.6 µM), usual class: activators | 0.007% of 380,000 active | AID 624172, 2012
Of the large screens only hits and unclear results are named; the others gave an inactive call. In the library only some 2.8% were active in any assay of this set; here they are far more common. The call rests on the fitted dose curve; in most records, active means well fitted curve in the direction sought with a large enough effect; inconclusive means small, poorly fitted or top-dose-only effect, or another doubt; inactive means no such curve, though single readings can be large; an effect the other way counts as inactive or inconclusive.

O=C(Nc1ccccc1-c1ccccc1)C12CC3CC(CC(C3)C1)C2	GLP-1R inv ag 2µM
Cc1ccc(NC(=O)CC(=O)c2ccccc2)cc1C	BRCA1 expr up 6.3µM
N/C(Cc1cccs1)=N\OC(=O)COc1ccc(Br)cc1	none
CC(C)CC1NC(=O)N(CC(=O)N2c3ccccc3NC(=O)C2(C)C)C1=O (configuration not stated)	none
COc1cccc(NC(=O)NC2CCCCCCC2)c1	BRCA1 expr up 10µM, GLP-1R inv ag inconclusive
CCOc1ccc(Nc2nc(Cc3nnc(SCC(=O)c4ccc(C)c(C)c4)o3)cs2)cc1	GLP1R cytotox inconclusive, GLP-1R inv ag 11µM
O=C(CC1C(=O)N(c2ccccc2)C(=O)N1CCC1=CCCCC1)Nc1ccc(F)cc1 (configuration not stated)	GLP-1R inv ag 10µM (no result: Mito fusion act, BRCA1 expr up, GLP1R ag)
COC(=O)C1=C(C(=O)OC)[C@@H]2N(C)c3ccc(OC)cc3[C@@]23C[C@@H](C(=O)OC)N=C3N1	none
O=C(N/N=C/c1ccc(OCc2ccccc2)cc1)c1cc[n+](Cc2ccccc2)cc1	BRCA1 expr up 3.5µM
Cc1cc(NC(=O)c2cc(C3CC3)on2)no1	BRCA1 expr up 6.3µM
O=C(NNc1c(Cl)cc(Cl)cc1Cl)c1cccc([N+](=O)[O-])c1	none
CC(=O)Nc1ccc(C(=O)N/C(=C/c2ccccc2)C(=O)N2CCCCC2)cc1	GLP1R cytotox inconclusive
O=C(Cc1ccc([N+](=O)[O-])cc1)Nc1cccc(C(=O)N2CCCC2)c1	GLP1R cytotox inconclusive (no result: Mito fusion act)
CCc1nnc(NC(=O)c2ccc(COc3ccc(C)cc3)o2)s1	BRCA1 expr up 5.01µM
O=C(Nc1ccc2ncccc2c1)c1cc(Cl)ccc1Cl	BRCA1 expr up 7.9µM, GLP-1R inv ag inconclusive
Brc1ccccc1OCCOc1cccc2cccnc12	BRCA1 expr up inconclusive
Cc1noc(C)c1-c1ccc(C(=O)Nc2ccc(C(C)C)cc2)c2occc12	GLP-1R inv ag 4.5µM (no result: Mito fusion act)
O=C(Nc1cccnc1)c1cccc(F)c1	none
O=C(COc1ccc(Cl)cc1)Nc1cc(-c2ccccc2)no1	none (no result: Mito fusion act, BRCA1 expr up, GLP1R ag)
CC(C)n1cnnc1SCC(=O)Nc1ccc(N2CCCCC2)cc1	none
CCc1ccc(-c2cc3c(=O)n(CC(=O)N4CCCC4)nc(C)n3n2)cc1	none
Cc1cc(/C=N/NC(=O)c2ccccn2)c(C)n1-c1cccc([N+](=O)[O-])c1	BRCA1 expr up 10µM
CCOC(=O)c1c(-c2ccccc2)oc2ccc(OCC(O)CNCCN(C)C)cc12 (configuration not stated)	GLP1R cytotox inconclusive, GLP-1R inv ag 5.01µM
O=C(Nc1cccc(-c2ccc(N3CCOCC3)nn2)c1)c1ccc(Cl)cc1	none
O=C(CN1CCN(S(=O)(=O)c2ccc(F)cc2)CC1)Nc1ccc(F)cc1F	Mito fusion act 35µM
Cc1ccc(OCc2nc(C#N)c(NCc3ccc4c(c3)OCO4)o2)cc1	Mito fusion act 8.91µM, GLP-1R inv ag inconclusive
Cc1ccc(OCC(O)CNC(C)c2ccccc2)cc1C (configuration not stated)	GLP-1R inv ag 5µM
CC(C)(NS(=O)(=O)OCC(Cl)(Cl)Cl)c1ccccc1	GLP-1R inv ag inconclusive
COc1cccc(NC(=O)C(C)OC(=O)CCCNC(=O)c2ccc(Cl)cc2)c1 (configuration not stated)	none
COc1ccc([C@H]2/C=C\CN(C(=O)C3CCCC3)[C@@H](C)C(=O)N2Cc2ccc(F)cc2)cc1	GLP-1R inv ag inconclusive (no result: Mito fusion act)
O=C(N/N=C1\C/C(=N\NC(=O)c2ccncc2)c2ccccc21)c1ccncc1	none
COc1ccc(C2CC(c3cccc(C)c3)n3ncnc3N2)cc1 (configuration not stated)	none
COC(=O)c1c(C)[nH]c(C(=O)OCc2ccc(F)cc2)c1C	BRCA1 expr up 4.47µM
Cc1ccccc1-c1cc(C(=O)NCc2ccco2)nn1CC1CC(c2cccc([N+](=O)[O-])c2)=NO1 (configuration not stated)	GLP-1R inv ag inconclusive (no result: Mito fusion act)
CC(=O)c1c(C)[nH]c(C(=O)NNC(=O)c2ccc(Br)cc2)c1C	none (no result: Mito fusion act)
Cc1ccc(S(=O)(=O)NCC(NCc2ccc(F)cc2)c2ccccc2)cc1 (configuration not stated)	GLP-1R inv ag 11µM
O=C(O)CC(O)(CC(=O)O)C(=O)O	none (no result: Mito fusion act)
CC1(Oc2cccc(C#N)c2)CCN(Cc2ccc(-c3ccccn3)cc2)C1 (configuration not stated)	none (no result: Mito fusion act)
CCC(=O)Nc1ccc(C(=O)NNC(=O)c2cccc(C)c2)cc1	GLP1R cytotox inconclusive
CCc1ccc2[nH]cc(C(=O)OCCOC)c(=O)c2c1	none
O=C(Nc1ccc2ccccc2c1)C(c1ccccc1)C1CCCC1 (configuration not stated)	Mito fusion act inconclusive, GLP-1R inv ag 5.01µM
Cc1ccc(C(=O)NC(=S)Nc2cccnc2Cl)cc1	BRCA1 expr up 11µM
O=C(Nc1ccc2ncccc2c1)c1cccc(Br)c1	BRCA1 expr up 2.2µM
COc1cccc(NC(=O)c2cccc(S(=O)(=O)N3CCN(Cc4ccccc4)CC3)c2)c1	Mito fusion act inconclusive, GLP-1R inv ag 6.31µM
O=C(NCCSCc1c(F)cccc1Cl)c1ccco1	BRCA1 expr up inconclusive, GLP-1R inv ag inconclusive
O=C(CSc1nnc(-c2ccc(F)cc2)o1)N1CCCCC1	BRCA1 expr up 8.91µM
O=C(c1cc(C2CC2)nn1-c1ccccc1)N1CCN(Cc2ccccc2F)CC1	GLP-1R inv ag 8.9µM
NC(=O)C1CCN(C(=O)c2cc(S(=O)(=O)N3CCOCC3)ccc2Cl)CC1	none
Cc1sc2ncnc(N3CCC(C(=O)N(C)CC(=O)Nc4ccc(Cl)c(C(F)(F)F)c4)CC3)c2c1C	GLP1R cytotox inconclusive, GLP-1R inv ag 2.5µM
Cc1sc2ncnc(N3CCC(C(=O)N(C)CC(=O)Nc4cccc(F)c4)CC3)c2c1C	GLP-1R inv ag inconclusive (no result: Mito fusion act)
Cc1ccc(Nc2nc(N)nc(COC(=O)C3=COCCO3)n2)cc1	BRCA1 expr up 4µM
CS(=O)(=O)N1CCc2cc(C(=O)Nc3ccc(S(N)(=O)=O)cc3)ccc21	none (no result: Mito fusion act, BRCA1 expr up, GLP1R ag)
O=C(NCCCCc1ccccc1)c1ccccc1Cl	GLP-1R inv ag 5µM
Cc1cc(C)cc(NC(=O)CCc2c(C)nn(-c3ccc(N4CCCC4)nn3)c2C)c1	none (no result: Mito fusion act, BRCA1 expr up, GLP1R ag)
Cc1cccc(-n2c(C)cc(/C=N\NC(=O)c3ccco3)c2C)c1	BRCA1 expr up 8.91µM
CC(=O)Nc1nc(COc2ccccc2)cs1	BRCA1 expr up 10µM
S=C(NCCc1ccccc1)N1CCN(C(=S)NCCc2ccccc2)CC1	none

Bioassay records from PubChem.
